Results reported in PubChem BioAssay (NCI).
About 79,000 compounds went through this panel and 15% of them were active in at least one assay; those are over-represented in the sample as a whole. Unmarked numbers belong to inactive results. Active and inactive are the calls of the source. Rule as the data show it: active = growth inhibition above about 70%; inactive = the rest.

Test: NCI Yeast Anticancer Drug Screen. Data for the rad18 strain (AID 177)
Conditions: S. cerevisiae rad18 mutant growth inhibition, stronger effect = higher value
Description: Growth inhibition of yeast strains with defined genetic alterations is measured as a screen for potential anti-cancer activity. Selected strains with alterations in DNA damage repair or cell cycle control were exposed to compounds and growth inhibition was measured relative to vehicle treated controls. The strain used in this assay is rad18

Structure (SMILES) | growth inhibition (at 1.2 µM) [%] | growth inhibition (at 3.7 µM) [%] | growth inhibition (at 11.0 µM) [%] | growth inhibition (at 33.0 µM) | growth inhibition (at 100.0 µM)
Cc1ccc2ccc3cccc4ccc1c2c34 | -4 | 0 | 11 | 60% | 82% (active)
O=C(Nc1ccccc1)C(=O)C(C(=O)c1ccccc1)C(c1ccccc1)c1ccccc1 (stereo not given) | 7 | 10 | 22 | 41% | 47%
O=C1c2ccccc2C(=O)c2cc(CBr)ccc21 | 2 | 10 | 23 | 78% (active) | 93% (active)
c1ccc2c(c1)C(=NCCCN1CCCCCC1)c1cccn1-2 | -1 | 1 | 4 | 1% | 98% (active)
O=C1C=CC(=Nc2ccc3c(c2)Cc2cc(NC(=O)C(F)(F)F)ccc2-3)O1 | 4 | 13 | 32 | 57% | 96% (active)
O=C(O)CNc1ccc(Cl)c(Cl)c1 | -2 | -4 | 2 | 76% (active) | 98% (active)
C[C@@H]1C[C@H]2[C@@H]3CCC4=CC(=O)C=C[C@]4(C)[C@@]3(Cl)[C@@H](Cl)C[C@]2(C)[C@@]1(O)C(=O)COP(=O)(O)O | -4 | -5 | 1 | 7% | 7%
Clc1ccccc1C1OC1c1ccccc1Cl (stereo not given) | -59 | -48 | -64 | -48% | 2%
